Measurements from PubChem BioAssay (Tox21).
Records with an inconclusive call do not appear. Active and inactive are the calls of the source. Unless noted, calls follow the shape of the dose curve; as a rule, active = well fitted curve in the direction sought with a large enough effect in the repeat runs; inconclusive = weak or mixed curves; inactive = no such curve, though single readings can be large; an effect the other way counts as inactive or inconclusive.

Assays:
[1] = qHTS assay for small molecule agonists of the p53 signaling pathway (AID 651631; calls by dose curve; also: nearly all actives have a fitted effect of over 15% in size)
Method in brief: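 Stably transfected HCT-116 cells (beta-lactamase behind p53 response elements) get compounds after a 5 h settling period; 16 h later at 37 °C, FRET substrate is loaded and fluorescence read after 2 h.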

[2] = qHTS assay for small molecules that induce genotoxicity in human embryonic kidney cells expressing luciferase-tagged ATAD5 (AID 651632); also: nearly all actives have a fitted effect of over 15% in size
Method in brief: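 DMSO vehicle served as the control. HEK293T reporter cells, 16 hr at 37C, then 30 min Amplite at room temperature; ATAD5 induction is measured as luciferase activity.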

[3] = qHTS assay for small molecule agonists of the p53 signaling pathway - cell viability (AID 651633; calls by dose curve;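 also: p53RE-bla HCT reporter cells with a stable beta-lactamase p53 reporter; series mostly up to about 83 µM; nearly all actives have a fitted effect of over 30% in size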)
Method in brief: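 p53RE-bla cells were treated with compound for 16 hours at 37 C. Cytotoxicity was then measured as CellTiter-Glo luminescence after 30 min at room temperature.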

[4] = qHTS assay for small molecules that induce genotoxicity in human embryonic kidney cells expressing luciferase-tagged ATAD5 - cell viability (AID 651634; calls by dose curve; also: nearly all actives have a fitted effect of over 25% in size)
Method in brief: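 Here HEK293T cells with the ATAD5 luciferase reporter are incubated with test compounds for 15.5 hr, and cytotoxicity is then gauged by measuring protease activity in live cells using fluorescence.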

[5] = qHTS assay for small molecule disruptors of the mitochondrial membrane potential - cell viability (AID 720634; calls by dose curve;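 also: human HepG2 liver cancer cells; series mostly up to about 83 µM; nearly all actives have a fitted effect of over 20% in size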)
Method in brief: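 Viability of HepG2 cells is scored from ATP content by luminescence; cells are exposed to compound for 1 hr at 37 C and 5% CO2, then dosed with m-MPI dye before the CellTiter-Glo reagent.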

[6] = qHTS assay to test for compound auto fluorescence at 590 nm (red) in HepG2 cells (AID 720674)
Method in brief: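 HepG2 cells, 2,000 per well in MEM with 10% FBS, attached overnight at 37 C, then got 23 nL compound or DMSO. After 1 hr at 37 C, 5% CO2, red fluorescence was read at 540/590 nm against Rose Bengal sodium as reference.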

[7] = qHTS assay to test for compound auto fluorescence at 535 nm (green) in HepG2 cells (AID 720675)
[8] = qHTS assay to test for compound auto fluorescence at 460 nm (blue) in HEK293 cells (AID 720678)
Method in brief: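 HEK293 cells (2,000/well, medium with 10% dialyzed FBS) attached 4-5 hr, then exposed to compound overnight at 37C, 5% CO2. Blue fluorescence read at 405/460 nm, with triamterene as reference fluorophore.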

[9] = qHTS assay to test for compound auto fluorescence at 590 nm (red) in HEK293 cells (AID 720679)
Method in brief: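 HEK293 cells (2,000/well, 10% dialyzed FBS) attached 4-5 hr, then dosed with compound or DMSO and incubated overnight at 37C, 5% CO2. Red fluorescence read at 540/590 nm, Rose Bengal sodium as reference fluorophore.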

[10] = qHTS assay to test for compound auto fluorescence at 535 nm (green) in HEK293 cells (AID 720680)
[11] = qHTS assay to test for compound auto fluorescence at 460 nm (blue) in HEK293 cell free culture (AID 720681)
Method in brief: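 Compounds were added to cell-free DMEM with 10% FBS and fluorescence read directly. The blue channel used 405 nm excitation and 460 nm emission, with triamterene as the reference fluorophore.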

[12] = qHTS assay to test for compound auto fluorescence at 535 nm (green) in HEK293 cell free culture (AID 720682)
Method in brief: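 Using fluorescein as calibrant, autofluorescence was quantified at 485/535 nm in cell-free DMEM containing 10% FBS after pintool addition of compound or vehicle.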

[13] = qHTS assay to test for compound auto fluorescence at 590 nm (red) in HEK293 cell free culture (AID 720683)
Method in brief: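 Cell-free wells of DMEM with 10% FBS received compound, and intrinsic fluorescence was read at excitation/emission 540/590 nm. Values expressed as equivalence to Rose Bengal sodium.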

[14] = qHTS assay to test for compound auto fluorescence at 590 nm (red) in HepG2 cell free culture (AID 720684)
Method in brief: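 Rose Bengal sodium served as the reference for red signal. Test compounds were dispensed into serum-containing MEM (10% FBS) without cells, and plates were read at 540/590 nm.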

[15] = qHTS assay to test for compound auto fluorescence at 535 nm (green) in HepG2 cell free culture (AID 720686)
[16] = qHTS assay to test for compound auto fluorescence at 460 nm (blue) in HepG2 cells (AID 720687)
Method in brief: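 HepG2 cells in MEM with 10% FBS, attached overnight at 37 C, were exposed to compound or DMSO for 1 hr at 37 C, 5% CO2. Blue fluorescence was read at 405/460 nm, with triamterene as reference fluorophore.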

[17] = qHTS assay to test for compound auto fluorescence at 460 nm (blue) in HepG2 cell free culture (AID 720685)
Method in brief: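 Cell-free plates of MEM plus 10% FBS received 23 nL compound or DMSO vehicle; blue-channel (405/460 nm) intensity scored against triamterene as reference fluorophore.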

[18] = biological target: Glucocorticoid receptor (Homo sapiens) (UniProt P04150); assay: qHTS assay to identify small molecule agonists of the glucocorticoid receptor (GR) signaling pathway (AID 720691; active = well fitted activation curve with a large enough effect in the signal ratio in the repeat runs, not every such curve was filed as active; the % refers to the signal ratio)
Chain of Glucocorticoid receptor (Homo sapiens) (P04150 whole entry, looked up): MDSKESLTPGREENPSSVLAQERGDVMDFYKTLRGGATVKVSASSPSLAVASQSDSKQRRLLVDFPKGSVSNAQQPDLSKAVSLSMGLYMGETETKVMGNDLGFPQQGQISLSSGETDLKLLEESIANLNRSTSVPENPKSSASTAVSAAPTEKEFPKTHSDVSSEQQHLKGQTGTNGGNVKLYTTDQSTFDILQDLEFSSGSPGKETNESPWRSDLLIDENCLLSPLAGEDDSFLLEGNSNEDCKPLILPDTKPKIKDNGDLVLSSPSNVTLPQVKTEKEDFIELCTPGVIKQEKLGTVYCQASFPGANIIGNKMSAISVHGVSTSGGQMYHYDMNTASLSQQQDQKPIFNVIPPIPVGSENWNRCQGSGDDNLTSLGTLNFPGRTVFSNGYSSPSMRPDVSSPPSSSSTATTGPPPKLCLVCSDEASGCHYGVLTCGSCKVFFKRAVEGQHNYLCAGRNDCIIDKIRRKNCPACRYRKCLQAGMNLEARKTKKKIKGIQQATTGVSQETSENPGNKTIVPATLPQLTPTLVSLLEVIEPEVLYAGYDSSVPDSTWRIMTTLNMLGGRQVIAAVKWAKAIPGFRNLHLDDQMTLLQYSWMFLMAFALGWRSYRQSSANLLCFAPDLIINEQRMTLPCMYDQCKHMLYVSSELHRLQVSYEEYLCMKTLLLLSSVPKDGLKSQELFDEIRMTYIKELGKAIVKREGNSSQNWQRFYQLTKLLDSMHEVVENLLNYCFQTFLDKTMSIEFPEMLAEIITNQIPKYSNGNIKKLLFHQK
Method in brief: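 Compounds in DMSO, alongside positive controls, were added to GR-bla HeLa reporter cells and incubated 18 h at 37 C; GRE-driven beta-lactamase was detected by fluorescence after 2 h with FRET substrate at room temperature.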

[19] = biological target: Glucocorticoid receptor (Homo sapiens) (UniProt P04150); assay: qHTS assay to identify small molecule antagonists of the glucocorticoid receptor (GR) signaling pathway (AID 720692; active = well fitted inhibition curve with a large enough effect in the signal ratio in the repeat runs, not every such curve was filed as active; the % refers to the signal ratio)
Method in brief: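 In a 1536-well cell format, compounds were added 4 h after seeding GR-bla HeLa cells, together with dexamethasone at 5 nM final; reporter activity was measured by FRET-substrate fluorescence following 18 h at 37 C.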
% is scaled to controls: 0 for no effect and ±100 for the full control effect.

CCOC(=O)CC(CC(=O)OCC)(OC(C)=O)C(=O)OCC
inactive: outcome [1] | outcome [2] | outcome [3] | Potency [4] | outcome [5] | outcome [6] | outcome [7] | outcome [8] | outcome [9] | outcome [10] | outcome [11] | outcome [12] | outcome [13] | outcome [14] | outcome [15] | outcome [16]

CCCOC(=O)CCCCC(=O)OCCC
inactive: outcome [1] | outcome [2] | outcome [3] | Potency [4] | outcome [5] | outcome [6] | outcome [7] | outcome [8] | outcome [9] | outcome [10] | outcome [11] | outcome [12] | outcome [13] | outcome [14] | outcome [17] | outcome [15] | outcome [16] | Potency [18] | outcome [19]

NS(=O)(=O)c1ccc(Cl)c(S(N)(=O)=O)c1
inactive: outcome [1] | outcome [2] | outcome [3] | Potency [4] | outcome [5] | outcome [6] | outcome [7] | outcome [8] | outcome [9] | outcome [10] | outcome [11] | outcome [13] | outcome [14] | outcome [17] | outcome [15] | outcome [16] | Potency [18] | outcome [19]

FC(F)(F)c1ccc(Cl)cc1Cl
inactive: outcome [1] | outcome [2] | outcome [3] | Potency [4] | outcome [5] | outcome [6] | outcome [7] | outcome [8] | outcome [9] | outcome [10] | outcome [11] | outcome [12] | outcome [13] | outcome [14] | outcome [17] | outcome [15] | outcome [19]

Nc1cc(S(=O)(=O)O)ccc1S(=O)(=O)O
inactive: outcome [1] | outcome [2] | outcome [3] | Potency [4] | outcome [5] | outcome [6] | outcome [7] | outcome [8] | outcome [9] | outcome [10] | outcome [11] | outcome [12] | outcome [13] | outcome [14] | outcome [17] | outcome [15] | outcome [16] | outcome [19]

CCCCC/C=C/CC(=O)OC
inactive: outcome [1] | outcome [2] | outcome [3] | Potency [4] | outcome [5] | outcome [6] | outcome [7] | outcome [8] | outcome [9] | outcome [10] | outcome [11] | outcome [12] | outcome [13] | outcome [14] | outcome [16] | outcome [19]

BrC/C=C/CBr
inactive: outcome [1] | outcome [2] | outcome [3] | Potency [4] | outcome [5] | fluorescence, relative to Rose Bengal [6] -0.458% [at 18.6 µM] | fluorescence, % of fluorescein control [7] -0.0535% [at 18.6 µM] | fluorescence, % of triamterene [8] 0.0974% [at 18.6 µM] | fluorescence, % of fluorescent control [9] 0.0091% [at 18.6 µM] | fluorescence, % of fluorescein [10] 0.0238% [at 18.6 µM] | fluorescence, % of fluorescent control [11] -0.0065% [at 18.6 µM] | activity change [12] 0.0973% [at 18.6 µM] | fluorescence, % of fluorescent control [13] -0.0344% [at 18.6 µM] | fluorescence, % of Rose Bengal [14] 0.0351% [at 18.6 µM] | fluorescence, % of fluorescent control [17] -0.08% [at 18.6 µM] | fluorescence, % of fluorescent control [16] 0.058% [at 18.6 µM]
